Screening results: PubChem, National Center for Advancing Translational Sciences (NCATS)
ALDH1A1 block: qHTS Assay for Inhibitors of Aldehyde Dehydrogenase 1 (ALDH1A1) | Aldehyde dehydrogenase 1A1 (Homo sapiens), P00352 | Purified ALDH1A1, NADH fluorescence, propionaldehyde substrate | Potency, µM (doses to about 75.3 µM), for inactives: at the top dose activity, negative = inhibition, actives largely listed as inhibitors | hit rate 7.3% among 220,000; active = well fitted inhibition curve with a large enough effect, not every such curve was filed as active; inconclusive = small, poorly fitted or top-dose-only effect, or another doubt; inactive = no such curve, though single readings can be large or run the other way;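 also: potency is read from the fitted curve at half-maximal effect; plate controls were no enzyme wells and a reference inhibitor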
GLA inh pH 4.5: qHTS Assay for Inhibitors of Human alpha-Galactosidase at pH 4.5. Alpha-galactosidase A (Homo sapiens), P06280. purified enzyme, 4-MU-alpha-Gal fluorescence, pH 4.5. activity change, negative = inhibition, % at 105 µM. 230,000 tested, under 10 active;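 also: 0% = full activity with enzyme and -100% = basal without enzyme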
Target sequence (P06280 whole entry, looked up): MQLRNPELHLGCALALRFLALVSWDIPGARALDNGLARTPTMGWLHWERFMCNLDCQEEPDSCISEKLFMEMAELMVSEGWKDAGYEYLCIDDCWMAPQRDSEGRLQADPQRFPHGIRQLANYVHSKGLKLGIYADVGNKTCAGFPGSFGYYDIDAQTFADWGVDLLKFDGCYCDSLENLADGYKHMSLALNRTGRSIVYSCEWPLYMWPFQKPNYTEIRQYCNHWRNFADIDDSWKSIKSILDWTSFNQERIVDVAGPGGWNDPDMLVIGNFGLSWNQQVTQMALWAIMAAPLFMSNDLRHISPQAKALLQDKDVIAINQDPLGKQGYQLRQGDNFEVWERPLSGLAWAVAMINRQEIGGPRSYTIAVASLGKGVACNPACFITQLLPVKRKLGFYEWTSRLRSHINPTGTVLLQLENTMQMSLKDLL
PNC inhibitor: High Content Assay for Compounds that inhibit the Assembly of the Perinucleolar Compartment | hit rate 3.1% among 140,000 | activity change (PNC), negative = inhibition, % at 10 µM | AID 2417, 2010 | PC3M PTB-GFP, PNC prevalence imaging, 16 h; hits give low values;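 active = readout at or below -70, meaning at least 70% loss of cells showing the perinucleolar compartment, a nuclear body marking cancer cells; inconclusive = readout between -30 and a set limit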;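 also: plate controls were DMSO wells for no effect and camptothecin positive control wells for full effect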
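Compounds are pinned in duplicate onto adhered PC3M cells stably expressing GFP-tagged PTB and incubated 16 h at 37 C. Cells are then fixed, nuclei stained with Hoechst, and PNC-positive cells counted.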
12-hLO inh: qHTS Assay for Inhibitors of 12-hLO (12-human lipoxygenase) | Potency, µM (series often up to 57.1 µM), without a hit: at the highest dose activity change, negative = inhibition, hits mostly inhibitors | hit rate 0.12% among 150,000 | purified 12-hLO, xylenol orange hydroperoxide absorbance; also: potency is read from the fitted curve at half-maximal effect; nearly all actives have a fitted effect of over 55% in size
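Hydroperoxide formation by human 12-lipoxygenase from 40 uM arachidonic acid was followed colorimetrically via ferric-xylenol orange complex, using the 573/405 nm absorbance ratio. Enzyme concentration was 150 nM, with 30 min reaction at room temperature.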
HPGD inh: qHTS Assay for Inhibitors of HPGD (15-Hydroxyprostaglandin Dehydrogenase) | 15-hydroxyprostaglandin dehydrogenase [NAD(+)] (Homo sapiens), P15428 | purified HPGD, NADH fluorescence kinetic, PGE2 substrate | Potency, µM, without a hit: at the top dose activity change, negative = inhibition, most hits filed as inhibitors | hit rate 4.3% among 150,000 | AID 894, 2007; active = well fitted inhibition curve with a large enough effect, not every such curve was filed as active; inconclusive = small, poorly fitted or top-dose-only effect, or another doubt; inactive = no such curve, though single readings can be large or run the other way; also: potency is read from the fitted curve at half-maximal effect
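20 nM HPGD preincubated 15 min at room temperature with compound in 50 mM Tris-HCl pH 8, 0.01% Tween 20. Started with 1 mM NAD+ and 30 uM prostaglandin E2; NADH fluorescence (360/450 nm) read 5 times over 30-s intervals, last minus first.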
aGal spleen mod: qHTS Assay for Inhibitors and Activators of Human alpha-Galactosidase From Spleen Homogenate. human spleen homogenate, 4MU-alpha-Gal fluorescence, 40 min. Potency, µM (series often up to 80 µM), for the others: at the top dose activity change, negative = inhibition, usual class: inhibitors. hit rate 0.008% among 240,000. AID 2107, 2009;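 also: potency is read from the fitted curve at half-maximal effect; 0% = enzyme with vehicle and -100% = no enzyme basal signal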
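Inhibition or activation of alpha-galactosidase in human spleen homogenate is scored by 4-MU fluorescence after 40 min at 37C, pH 5.0, with 1 mM substrate. AC50s come from concentration-response fitted to the Hill equation.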
The depositor's hits bear a star; ? = inconclusive; . = not tested or not shown; [ ] = dose if it differs, or a comment. Shown are actives, neighbours in structure and some others; about 10% of the full set was active somewhere. Unless noted, calls follow the shape of the dose curve; as a rule, active = well fitted curve in the direction sought with a large enough effect; inconclusive = small, poorly fitted or top-dose-only effect, or another doubt; inactive = no such curve, though single readings can be large; an effect the other way counts as inactive or inconclusive. Unless noted, % is scaled to controls: 0 for no effect and ±100 for the full control effect.

SMILES | ALDH1A1 block | GLA inh pH 4.5 | PNC inhibitor | 12-hLO inh | HPGD inh | aGal spleen mod
Cc1scc(C(=O)Nc2ccon2)c1-c1ccccc1 | 28µM* | -9 | ? | -1% | -4% | 2%
Cc1cc(-n2c(C)cc(C(=O)CCl)c2C)no1 | 1µM* | -1 | . | . | . | -14%
COc1ccc(C2CC(=O)N3CN(Cc4ccco4)CSC3=C2C#N)cc1 (configuration not stated) | 10µM* | -9 | 13 | -16% | 13µM* | 1%
COc1ccc(C(=O)c2c(C)c3cc(C)ccc3n2CC(O)CN2CCOCC2)cc1 (configuration not stated) | 11µM* | -3 | ? | -5% | -29% | -4%
CCN(CC)C(=O)CN1C(=O)C2CC=C(Cl)CC2C1=O (configuration not stated) | 7% | 4 | -2 | -11% | -12% | -15%
NS(=O)(=O)c1cccc(NC(=S)NC(=O)C23CC4CC(CC(C4)C2)C3)c1 | 28µM* | -8 | -19 | ? | -24% | 6%
Cc1nc(N2CCOCC2)c2nc(-c3ccccc3)n(CCCN3CCCCC3C)c2n1 (configuration not stated) | ? | -6 | . | 2% | ? | 0%
O=C(CC1SC(=Nc2ccccc2)N(CCc2ccccn2)C1=O)Nc1ccc(F)cc1 (configuration not stated) | -14% | -7 | ? | 6% | -17% | 0%
O=C(Cc1cccs1)N1CCN(c2ccc(F)cc2)CC1 | 1% | -1 | 38 | -2% | -9% | -21%
Cc1ccc(S(=O)(=O)NCc2ccc3c(c2)cc(C)n3C)cc1 | 20µM* | -15 | ? | -12% | -7% | -18%
N#C/C(=C/c1ccc(-c2ccccc2[N+](=O)[O-])o1)C(N)=O | 19% | ? | . | . | . | 8%
Cn1cccc1C(=O)N1CCC2(CCN(Cc3ccccc3)CC2)CC1 | 1% | . | . | -1% | -1% | -2%
COCCNC(=O)c1ccc(C2SCC(=O)N2Cc2ccco2)cc1 (configuration not stated) | 10µM* | 0 | . | . | . | -26%
CNC(=O)[C@H](Cc1c[nH]c2ccccc12)NC(=O)[C@@H](CC(=O)NO)CC(C)C | 3% | . | . | . | . | 4%
COC(=O)c1cccc(NC(=O)CSc2nnnn2C)c1 | 14µM* | 4 | 26 | -1% | -9% | 14%
Cc1cn([C@H]2C[C@H](O)[C@@H](COC(N)=O)O2)c(=O)[nH]c1=O | 19%[13.5 µM] | . | . | -3%[11.4 µM] | -2% | .
COc1cccc(N2CCN(C(=O)c3ccc(CSc4nc5ccncc5[nH]4)cc3)CC2)c1 | 22µM* | 0 | 19 | -6% | -6% | 0%
C=CCn1c(O)c(N=NC(=S)Nc2ccccc2C)c2cc(S(=O)(=O)N3CCOCC3)ccc21 | 10µM* | -19 | ? | 3% | -25% | 6%
CCCCn1c(O)c(N=NC(=O)c2ccncc2)c2cc(Br)ccc21 | 7.9µM* | 1 | ? | -3% | -2% | -3%
CCOC(=O)c1c(-c2ccc(F)cc2)csc1NC(=O)C1CC=CCC1C(=O)O (configuration not stated) | ? | 3 | . | . | . | 4%
COc1ccc(C2C3=C(CCCC3=O)Nc3nc(SCc4ccccc4)nn32)cc1OC (configuration not stated) | 2% | 20 | -86* | 28% | -16% | 28%
Cc1nn(CC(=O)Nc2ccc3c(c2)nc(CN2CCCC2)n3C)c(=O)c2ccccc12 | -1% | -2 | -100* | -5% | -3% | -5%
